Where “and” joins values, the source holds several entries; their conditions need not be identical. Equal values may be shown once. Values without a mark were called inactive. Results filed as inconclusive are left out. A call without a number means that no potency is given here. Calls of active or inactive are those of the source. Unless noted, the call rests on the fitted dose curve; in most records, active means well fitted curve in the direction sought with a large enough effect in the repeat runs; inconclusive means weak or mixed curves; inactive means no such curve, though single readings can be large; an effect the other way counts as inactive or inconclusive.
Assays:
[1] = qHTS assay for small molecules that induce genotoxicity in human embryonic kidney cells expressing luciferase-tagged ATAD5 (AID 651632); further: nearly all actives have a fitted effect of over 15% in size; further: potency means the concentration at half of the fitted maximal effect
Summary of the method: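 Luminescent reporter readout, HEK293T ATAD5-luc line: 16 hr drug exposure (37C, 5% CO2) followed by Amplite, 30 min RT.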

[2] = qHTS assay for small molecules that induce genotoxicity in human embryonic kidney cells expressing luciferase-tagged ATAD5 - cell viability (AID 651634; calls by dose curve; further: nearly all actives have a fitted effect of over 25% in size; further: potency means the concentration at half of the fitted maximal effect)
Summary of the method: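 Viability read: CellTiter-Fluor fluorescence, 30 min at 37C. Cells: HEK293T, luciferase-tagged ATAD5. Exposure: 15.5 hr, 37C, 5% CO2, compound or DMSO vehicle.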

[3] = qHTS assay for small molecule disruptors of the mitochondrial membrane potential - cell viability (AID 720634; calls by dose curve; further: nearly all actives have a fitted effect of over 20% in size; further: potency means the concentration at half of the fitted maximal effect)
Summary of the method: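 HepG2, 1 hr compound, 37 C. ATP luminescence via CellTiter-Glo, 30 min RT, same well as m-MPI.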

[4] = qHTS assay to test for compound auto fluorescence at 590 nm (red) in HepG2 cells (AID 720674)
Summary of the method: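 Red autofluorescence (Ex/Em 540/590 nm, Rose Bengal sodium equivalents) was measured in HepG2 cells, 2,000 per well in MEM plus 10% FBS, plated overnight at 37 C. Readings were taken 1 hr after adding 23 nL compound or DMSO, at 37 C and 5% CO2.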

[5] = qHTS assay to test for compound auto fluorescence at 535 nm (green) in HepG2 cells (AID 720675)
[6] = qHTS assay to test for compound auto fluorescence at 460 nm (blue) in HEK293 cells (AID 720678); further: potency means the concentration at half of the fitted maximal effect
Summary of the method: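 Triamterene serves as the blue fluorophore standard. Compound signal at 405/460 nm is read in HEK293 wells (2,000 cells, 10% dialyzed FBS) after overnight treatment at 37C.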

[7] = qHTS assay to test for compound auto fluorescence at 590 nm (red) in HEK293 cells (AID 720679)
Summary of the method: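 We plated HEK293 cells in 10% dialyzed FBS medium, let them adhere for 4-5 hr, then added 23 nL compound. Overnight at 37C and 5% CO2 preceded fluorescence measurement at 540/590nm.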

[8] = qHTS assay for small molecule disruptors of the mitochondrial membrane potential (AID 720635); further: potency means the concentration at half of the fitted maximal effect
Summary of the method: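 Mitochondrial membrane potential tracked with Mito-MPS dye, red aggregates (ex 540/em 590 nm) against green monomers (ex 490/em 535 nm). Compound treatment 1 hr at 37C, dye 30 min in HepG2.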

[9] = qHTS assay for small molecule agonists of the p53 signaling pathway - cell viability (AID 651633; calls by dose curve; further: potency means the concentration at half of the fitted maximal effect; nearly all actives have a fitted effect of over 30% in size)
Summary of the method: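 Viability counter-read: CellTiter-Glo luminescence (30 min, room temperature) in the same p53RE-bla plates. These plates had been exposed to compounds for 16 h at 37 C.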
Tags describe the fitted curve by direction and shape or compound fluorescence and quenching.

Row | Structure (SMILES) | Potency [1] | Potency [2] | Potency [3] | outcome [4] | outcome [5] | Potency [6] | outcome [7] | Potency [8] | fluorescence, relative to Rose Bengal [4] | fluorescence, % of fluorescein control [5] | fluorescence, % of triamterene [6] | fluorescence, % of fluorescent control [7] | Potency [9]
1 | Nc1ccc(Sc2ccc(N)cc2)cc1 | inactive | inactive | inactive | inactive | inactive | inactive | inactive | – | – | – | – | – | –
2 | O=[N+]([O-])c1ccc(Oc2ccc(C(F)(F)F)cc2[N+](=O)[O-])cc1 | inactive | inactive | 19.3 µM (active) | inactive | inactive | inactive | inactive | 12.2 µM (active) | – | – | – | – | –
3 | COC12CC[C@@]3(C[C@@H]1C(C)(O)C(C)(C)C)[C@H]1Cc4ccc(O)c5c4[C@@]3(CCN1CC1CC1)[C@H]2O5 (stereo partly drawn) | inactive | 60.7 µM (active) | 54.1 µM (active) | inactive | inactive | inactive | inactive | 19.2 µM (active) | – | – | – | – | –
4 | CC(C)C1CCC(Cc2ccc(Cl)cc2)C1(O)Cn1cncn1 (stereo not drawn) | inactive | 53.9 µM (active) | – | inactive | inactive | inactive | inactive | 15.2 µM (active) | – | – | – | – | –
5 | CCCCCCCCCCCCCCCC[N+](C)(C)C | inactive | inactive | inactive | inactive | inactive | inactive | inactive | 13.3 µM (active) and 10.5 µM (active) and 27.3 µM (active) | – | – | – | – | –
6 | Nc1ccccc1C(=O)OC/C=C/c1ccccc1 | inactive | inactive | – | inactive | inactive | inactive | inactive | 19.4 µM (active) | – | – | – | – | –
7 | O=C(CCl)Nc1ccccc1 | inactive | 48.6 µM (active) | inactive | inactive | inactive | inactive | – | – | – | – | – | – | –
8 | CCCCCCCCCCCCBr | inactive | inactive | – | inactive | inactive | inactive | inactive | 27.3 µM (active) | – | – | – | – | –
9 | CC(C)(C)c1cc([N+](=O)[O-])cc(C(C)(C)C)c1O | inactive | 13.7 µM (active) | – | inactive | inactive | inactive | – | 0.122 µM (active) | – | – | – | – | –
10 | Oc1ccc2ccc3cccc4ccc1c2c34 | inactive | inactive | – | inactive | inactive | 35.5 µM [fluorescent] (active) | inactive | 2.73 µM (active) | – | – | – | – | –
11 | Clc1ccc(C(Cl)(Cl)Cl)c(Cl)c1 | inactive | inactive | inactive | inactive | inactive | inactive | inactive | 61.6 µM (active) | – | – | – | – | –
12 | Clc1ccc(CCC(Cn2ccnc2)Sc2c(Cl)cccc2Cl)cc1 (stereo not drawn) | inactive | inactive | inactive | – | – | – | – | – | -0.283% [at 18.6 µM] | -0.0029% [at 18.6 µM] | 0.0582% [at 18.6 µM] | 0.0698% [at 18.6 µM] | –
13 | C[C@]12Cc3nonc3C[C@@H]1CC[C@@H]1[C@@H]2CC[C@@]2(C)[C@H]1CC[C@]2(C)O | inactive | – | – | inactive | inactive | inactive | – | – | – | – | – | – | 29.8 µM (active)
14 | Oc1ccc(C(=C(Cl)Cl)c2ccc(O)cc2)cc1 | inactive | inactive | – | inactive | inactive | inactive | inactive | 17.2 µM (active) | – | – | – | – | –
15 | CC[C@H]1C[C@@H]2C[C@H]3c4[nH]c5ccc(OC)cc5c4CCN(C2)[C@@H]13 | inactive | inactive | inactive | inactive | inactive | inactive | inactive | – | – | – | – | – | –
16 | Oc1ccc(C2(c3ccc(O)cc3)CCCCC2)cc1 | inactive | inactive | inactive | inactive | inactive | inactive | inactive | 16.3 µM (active) | – | – | – | – | –

Row | Structure (SMILES) | Potency [1] | Potency [2] | Potency [3] | outcome [4] | outcome [5] | Potency [6] | outcome [7] | Potency [8] | fluorescence, relative to Rose Bengal [4] | fluorescence, % of fluorescein control [5] | fluorescence, % of triamterene [6] | fluorescence, % of fluorescent control [7] | Potency [9]
17 | C[C@@H]1O[C@@H](O[C@@H]2C=C3CC[C@@H]4[C@H](CC[C@]5(C)[C@@H](c6ccc(=O)oc6)CC[C@]45O)[C@@]3(C)CC2)[C@H](O)[C@H](O)[C@H]1O | inactive | 0.0227 µM (active) | inactive | – | – | – | – | 0.0639 µM (active) | 0.222% [at 18.6 µM] | -0.0054% [at 18.6 µM] | 0.167% [at 18.6 µM] | -0.104% [at 18.6 µM] | –
18 | S=C(SSC(=S)N1CCCCC1)N1CCCCC1 | 29.8 µM (active) | inactive | inactive | inactive | inactive | inactive | inactive | inactive | – | – | – | – | –
19 | O=C1c2ccccc2C(=O)C1C(=O)C(c1ccccc1)c1ccc(Cl)cc1 (stereo not drawn) | inactive | 3.06 µM (active) | – | inactive | inactive | inactive | – | 0.386 µM (active) | – | – | – | – | –
20 | CC1(C)CC/C(=C/c2ccc(Cl)cc2)C1(O)Cn1cncn1 (stereo not drawn) | inactive | inactive | inactive | inactive | inactive | inactive | inactive | – | – | – | – | – | –
21 | COc1ccc(OC)c(CC(C)N)c1 (stereo not drawn) | inactive | inactive | inactive | inactive | inactive | inactive | inactive | inactive | – | – | – | – | –
22 | CCCN(CCC)c1c([N+](=O)[O-])cc(S(N)(=O)=O)cc1[N+](=O)[O-] | inactive | 54.5 µM (active) | 32.7 µM (active) | inactive | inactive | inactive | – | 3.67 µM (active) | – | – | – | – | –
23 | Cc1cc(SCc2sc(-c3ccc(C(F)(F)F)c(F)c3)nc2C)ccc1OCC(=O)O | inactive | – | – | inactive | inactive | inactive | inactive | – | – | – | – | – | 48.6 µM (active)
24 | CC1(C)C(/C=C(\Cl)C(F)(F)F)C1C(=O)OC(C#N)c1cccc(Oc2ccccc2)c1 (stereo not drawn) | inactive | inactive | – | inactive | inactive | inactive | inactive | 34.9 µM (active) | – | – | – | – | –
25 | Clc1ccc(C(c2ccc(Cl)cc2)C(Cl)(Cl)Cl)cc1 | inactive | inactive | – | inactive | inactive | inactive | inactive | 21.1 µM (active) and 19.5 µM (active) and 15.4 µM (active) | – | – | – | – | –
26 | O=C(O)COc1nc(Cl)c(Cl)cc1Cl | inactive | inactive | – | inactive | inactive | inactive | – | 19.8 µM (active) | – | – | – | – | –
27 | Oc1cc(Cl)c(Cl)c(Cl)c1 | inactive | inactive | – | inactive | inactive | inactive | inactive | 2.31 µM (active) | – | – | – | – | –
28 | CC(C)N1C(=O)N(c2ccccc2)CSC1=NC(C)(C)C | inactive | inactive | 15.4 µM (active) | inactive | inactive | inactive | inactive | 38.6 µM (active) | – | – | – | – | –
29 | S=C=Nc1cccc2ccccc12 | inactive | inactive | 48.1 µM (active) | inactive | inactive | inactive | – | 17.1 µM (active) | – | – | – | – | –
30 | C[C@H]1O[C@@H](O[C@H]2[C@@H](O)C[C@H](O[C@H]3[C@@H](O)C[C@H](O[C@H]4CC[C@@]5(C)[C@H](CC[C@@H]6[C@@H]5CC[C@]5(C)[C@@H](C7=CC(=O)OC7)CC[C@]65O)C4)O[C@@H]3C)O[C@@H]2C)C[C@H](O)[C@@H]1O | inactive | 53.1 nM (active) and 30.8 nM (active) | inactive | inactive | inactive | inactive | – | 119 nM (active) and 97.5 nM (active) | – | – | – | – | –
31 | CCOP(=O)(NC(C)C)Oc1ccc(SC)c(C)c1 (stereo not drawn) | – | – | – | inactive | inactive | inactive | inactive | – | – | – | – | – | –
32 | O=[N+]([O-])c1cc([N+](=O)[O-])c2ccccc2c1 | inactive | inactive | – | inactive | inactive | inactive | inactive | 10.9 µM (active) | – | – | – | – | –
